High-throughput results: PubChem, Johns Hopkins Ion Channel Center
KCNQ2 inh: inhibitors of rat KCNQ2 potassium channel; CHO-K1 KCNQ2, FluxOR thallium flux, 20 min; active compounds read low; B-score at 10 µM; 1.1% of 310,000 active; O88943;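 active = fluorescence ratio B-score at most minus 3 library SDs, with starting brightness B-score within 2 library SDs, cut at about -5.5 in these data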
Target sequence (O88943 whole entry, looked up): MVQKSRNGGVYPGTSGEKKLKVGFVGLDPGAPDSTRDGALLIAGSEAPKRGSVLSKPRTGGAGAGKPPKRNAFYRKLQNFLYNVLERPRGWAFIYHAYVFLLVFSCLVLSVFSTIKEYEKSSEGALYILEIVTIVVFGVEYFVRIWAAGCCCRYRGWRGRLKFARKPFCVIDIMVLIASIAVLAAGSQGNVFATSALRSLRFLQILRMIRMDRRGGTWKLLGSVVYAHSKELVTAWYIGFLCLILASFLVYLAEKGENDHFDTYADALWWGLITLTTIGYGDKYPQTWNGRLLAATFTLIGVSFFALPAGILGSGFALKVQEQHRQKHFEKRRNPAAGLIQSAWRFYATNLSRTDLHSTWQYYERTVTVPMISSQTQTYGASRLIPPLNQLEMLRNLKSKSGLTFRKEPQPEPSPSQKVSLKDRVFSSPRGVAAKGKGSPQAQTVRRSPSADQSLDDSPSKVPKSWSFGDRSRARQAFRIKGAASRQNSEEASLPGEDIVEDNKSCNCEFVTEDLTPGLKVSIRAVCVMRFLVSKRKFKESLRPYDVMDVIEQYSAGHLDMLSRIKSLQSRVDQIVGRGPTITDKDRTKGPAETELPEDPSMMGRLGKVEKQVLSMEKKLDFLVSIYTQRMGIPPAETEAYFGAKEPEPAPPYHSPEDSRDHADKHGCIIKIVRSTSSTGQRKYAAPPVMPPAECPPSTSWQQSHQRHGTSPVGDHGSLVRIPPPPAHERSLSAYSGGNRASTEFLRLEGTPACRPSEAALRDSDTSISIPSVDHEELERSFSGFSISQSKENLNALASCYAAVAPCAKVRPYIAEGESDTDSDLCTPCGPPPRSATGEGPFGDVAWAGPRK
KCNQ2 enhance: potentiators of rat KCNQ2 potassium channel. AID 2239. B-score at 10 µM. 0.54% of 310,000 active. CHO-K1 KCNQ2, FluxOR thallium flux fluorescence; active compounds read high;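 active = fluorescence ratio B-score at least 3 SD of library B-scores, with initial fluorescence B-score within 3 of them, cut at about 5.3 in these data; same plate scores as AID 2156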;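 also: B-score of peak minus minimum over baseline fluorescence ratio after K+ and Tl+ stimulus; positive B-score means potentiation of KCNQ2 with more thallium influx and brighter signal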
Active calls of the source: *; i = inactive; · = no result shown. Hits are enriched below; roughly 1.6% of the tested compounds scored in any of these assays.

SMILES	KCNQ2 inh	KCNQ2 enhance
Cc1ccc(-c2nc(NC(=O)c3cc(C(C)(C)C)nn3C)sc2C)cc1Cl	i	·
Cn1cc(/C=C(\NC(=O)c2ccccc2Cl)C(=O)N2CCOCC2)c2ccccc21	-7*	-7
CCCCn1c(N)c(N(CCOC)C(=O)c2ccc(C)o2)c(=O)[nH]c1=O	i	·
O=C(CSc1nc2ccccc2c(=O)n1CC1CCCO1)NCCc1ccccc1 (stereo not drawn)	i	·
COCc1cc(C)nc(SCC(=O)Nc2ccccc2C)c1C#N	i	0.69
CCOC(=O)CSc1nnc([C@H](Cc2ccccc2)NC(=O)OC(C)(C)C)o1	i	·
COc1ccc(Oc2ccc(C(F)(F)F)cc2NC(=O)c2ccc(C)cc2)cc1	-5.6*	-5.6
COc1ccc(N2CCN(S(=O)(=O)c3ccc(OC)c(C(=O)N4CCCC4)c3)CC2)cc1	i	2.2
CCCn1c(=O)c(C(=O)NCCc2ccc(OC)c(OC)c2)c(O)c2ccccc21	-6.2*	-6.2
Cn1nc(-c2ccccn2)nc2c(=O)n(C)c(=O)nc1-2	i	7.4*
COC(=O)C1=C(C)N(Cc2ccccc2)C(=O)/C1=C\c1ccco1	-5.7*	-5.7
O=C(C1=C[C@@H](c2csc3ccccc23)C[C@@H](OCc2ccc(CO)cc2)O1)N1CCOCC1	i	·
COc1cc(CCN2C(=O)c3cccc4cccc(c34)C2=O)c(S(=O)(=O)N2CCC(C)CC2)cc1OC	-6.7*	-6.7
N#C/C(=C\c1ccc([N+](=O)[O-])cc1)C(=O)NCCCn1ccnc1	-5.6*	-5.6
O=C(Nc1ccccc1Cl)c1cccc(COc2cc(Cl)ccc2Cl)c1	i	·
COc1ccc(NC(=O)c2cn(-c3ccccc3)nc2-c2cc3ccccc3o2)cc1	-6*	-6
CCOc1ccc(OCCOC(=O)CNC(=O)c2ccc(Cl)cc2Cl)cc1	i	·
COc1cc(CO)ccc1OCc1nnnn1-c1ccc(C)cc1	i	0.12
O=C(NCCCN1CCOCC1)/C(=C/c1ccco1)NC(=O)c1ccccc1	i	·
CC(=O)NC1(C(F)(F)F)C(=O)NC(C)=C1C#N (stereo not drawn)	i	1.3
CC(C)C1Cc2c(sc3ncnc(NN)c23)CO1 (stereo not drawn)	i	·
CC1CCN(c2nc(Cl)nc(Nc3ccc([N+](=O)[O-])cc3)n2)CC1	i	·
COc1ccc(NC(=O)CN(C)C(=O)c2cc(-c3ccccc3)nc3ccccc23)cc1	i	·
CSc1c(CC(=O)Nc2ccccc2)n(C)c2ccccc12	i	·
Nc1c2c(nc3sc4c(c13)CCCCC4)CCCCC2	i	·
SMILES	KCNQ2 inh	KCNQ2 enhance
CN(CC#CC(O)(c1ccccc1)c1ccccc1)C(C)(C)C	i	0.33
CC(C)Cc1ccc(C(C)NC(=O)c2ccc(=O)[nH]c2)cc1 (stereo not drawn)	i	0.78
CCn1c(SCc2c(Cl)cccc2Cl)nc2nc3c(cc2c1=O)CCCC3	-6.7*	-6.7
CCOCCCNC(=O)CCn1nc(-c2ccc(Cl)cc2)ccc1=O	i	·
Cc1ccc2cc(CN(c3cccc(C)c3C)S(=O)(=O)c3ccccc3)c(=O)[nH]c2c1	i	0.45
CC(C)=CC(=O)Nc1ccc(OCc2ccccc2)cc1	i	7.6*
COc1ccccc1CNC(=O)c1sccc1C	i	·
Cc1ccc(CN=c2c([N+](=O)[O-])nn(-c3cccc(Cl)c3)n2O)cc1	i	·
CCN(CC(=O)Nc1ccccc1C(F)(F)F)C(=O)c1cc(-c2cccs2)nn1-c1ccccc1	i	·
O=C1CCc2cc(S(=O)(=O)Nc3cccc(F)c3)cc3c2N1CC3	i	0.74
O=S1(=O)C=C(Oc2ccc3ccccc3c2)c2ccccc21	-6.1*	-6.1
COc1ccccc1CCNC(=O)C(=O)NCC1OCCN1S(=O)(=O)c1ccc2c(c1)OCCO2 (stereo not drawn)	i	·
O=C(Nc1ccc(Cl)c(C(=O)N2CCOCC2)c1)c1ccccc1	i	·
COC(=O)C1CCN(C(=O)c2cc3c(=O)n4cccc(C)c4nc3n2Cc2ccccc2)CC1	i	·
Cc1ccc(CCNC(=O)CC(C)CC2=NS(=O)(=O)c3ccccc3N2)cc1 (stereo not drawn)	i	1.3
COc1ccccc1CN(C)C(=O)c1sccc1-c1ccccc1	-6.5*	-6.5
C/C(=N\OCc1nc2ccccc2c(=O)n1/N=C/c1cc(C)cc([N+](=O)[O-])c1O)c1ccccc1	-8.3*	-8.3
O=C(C1=NN[C@@H]2C(=O)N(Cc3ccccc3)C(=O)[C@H]12)c1ccc([N+](=O)[O-])cc1	i	·
O=C(NCc1ccco1)c1cc2nc(-c3ccc4c(c3)OCO4)cc(C(F)(F)F)n2n1	-8.2*	-8.2
CC1(c2nnc(-c3cccc(Cl)c3)o2)CC(c2c(Cl)cccc2Cl)=NO1 (stereo not drawn)	-5.6*	-5.6
